Bioassay records (PubChem BioAssay)
Mdm2 MdmX PPI – inhibitors of human Mdm2/MdmX interaction. inhibition, % at 8 µM. AID 485346. O15151+Q00987. SaOS-2 split-luciferase Mdm2/MdmX complementation, luminescence. hit rate 3% among 330,000;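 active = inhibition of at least 50% at 8 µM in the primary screen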
Jurkat NFkB inh – lowers PMA/ionomycin-induced NF-kB signal in Jurkat cells; PMA/ionomycin-induced NF-kB luciferase reporter, luminescence; hit rate 0.53% among 330,000; inhibition, % at 4 µM; in the data active = inhibition above about 50%
Beta cell apopt – beta cell apoptosis inhibition. INS-1E cytokine-induced death, ATP luminescence, 48 h; percent of positive-control rescue, neutral wells zero. protection from apoptosis, % (no concentration beside the values). hit rate 0.8% among 300,000. AID 435005;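 active = Every replicate reaches about 75%, or at least half do and their mean reaches it too, limit read from the data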;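 note: higher means more ATP so stronger rescue from cytokine killing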
Bfl-1 A1 inh – inhibitors of the anti-apoptotic protein A1, read as caspase activation; MEF A1-2A-BIM cells, Caspase-Glo 3/7 luminescence, 3 h; percent of clofoctol response, vehicle zero; caspase activation, % (no concentration beside the values); hit rate 0.066% among 330,000; AID 2462;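 active = over half of replicate activation scores above 10%, or exactly half above 10 with the replicate mean above 10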
697 NFkB inh – inhibitors of the PMA/ionomycin-induced NF-kB reporter in 697 B cells; inhibition, % at 4 µM; hit rate 0.33% among 330,000; AID 435022; 697 B-cell NF-kB luciferase reporter, 16 h; in the data active = inhibition above about 35%
NTR1 agonist – activates human neurotensin receptor 1 | NTR1-U2OS beta-arrestin-GFP spot imaging, agonist mode | P30989 | hit rate 0.17% among 330,000 | activation, % at 20 µM;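 active = activation at or above 40% of the spot to cytoplasm intensity ratio, with at least 20 cells analyzed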
Target sequence (P30989 whole entry, looked up): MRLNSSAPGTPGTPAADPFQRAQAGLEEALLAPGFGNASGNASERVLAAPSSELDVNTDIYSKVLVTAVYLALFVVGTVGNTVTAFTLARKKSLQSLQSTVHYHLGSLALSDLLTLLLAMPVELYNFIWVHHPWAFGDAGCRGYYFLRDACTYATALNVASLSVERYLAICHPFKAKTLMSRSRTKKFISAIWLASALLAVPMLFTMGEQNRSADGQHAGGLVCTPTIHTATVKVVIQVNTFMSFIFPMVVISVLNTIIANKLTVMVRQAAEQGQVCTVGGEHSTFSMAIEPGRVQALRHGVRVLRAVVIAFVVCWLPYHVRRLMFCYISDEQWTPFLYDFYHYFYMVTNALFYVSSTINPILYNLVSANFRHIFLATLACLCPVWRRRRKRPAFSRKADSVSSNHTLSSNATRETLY
Mdm2 MdmX conf – human Mdm2/MdmX binding inhibition, confirmed | shares compounds with Mdm2 MdmX PPI | luminescent assay | inhibition, % at 8 µM | hit rate 55% among 10,000 | AID 489028; in the data active = inhibition above about 40%
FLuc counter – inhibits full-length luciferase, flagging false Mdm2/MdmX hits; shares compounds with Mdm2 MdmX PPI; SaOS-2 full-length luciferase counterscreen, luminescence; inhibition, % at 8 µM; hit rate 77% among 6,200;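 active = mean inhibition at 8 µM reaching about 37%, which flags the compound as non-specific, limit read from the data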;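 note: p53-null SaOS-2 cells with luciferase driven by a doxycycline-inducible promoter; compound on cells about two nights before reading with doxycycline added after day one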
Of the large screens only hits and unclear results are named; the others gave an inactive call (follow-up assays come after a bar, where shown); ! = not confirmed by another sample. The list is not random: actives were taken first. Their share in the collection is about 3.8%.

Nc1nc(N2CCN(c3ccccn3)CC2)nc2ccccc12	none
O=C(NCC(O)c1ccccc1)Nc1cccs1 (centres undefined)	none
OC(COCC(F)(F)C(F)(F)C(F)(F)C(F)F)Cn1c2ccc(Cl)cc2c2cc(Cl)ccc21 (centres undefined)	Mdm2 MdmX PPI 95 (no result: Beta cell apopt) | Mdm2 MdmX conf inactive
CCN(CC)c1ccc(/C=C2\NC(=O)NC2=O)cc1	Mdm2 MdmX PPI 62.6 | Mdm2 MdmX conf 47.6 | FLuc counter 57.9
O=C(COC(=O)c1cc(Cl)ccc1O)NCCC1=CCCCC1	none
CN(C)c1ccc(NC(=O)CCN2C(=O)c3cccc([N+](=O)[O-])c3C2=O)cc1	none (no result: Beta cell apopt)
O=C(COc1ccc(F)cc1Cl)Nc1nc(-c2ccccn2)cs1	Mdm2 MdmX PPI 74 | Mdm2 MdmX conf 70 | FLuc counter inactive
O=C(O)c1ccccc1NC(=O)c1ccccc1Nc1ccccc1	none
CCN(CC)c1ccc(/C=N\NC(=O)c2cccc3cc[nH]c23)cc1	Mdm2 MdmX PPI 50 | Mdm2 MdmX conf inactive
CCOC(=O)c1c(NC(=S)N2CCOCC2)sc2c1CCN(C(=O)OCC)C2	Mdm2 MdmX PPI 51 | Mdm2 MdmX conf inactive
CC(C)N1C(=O)/C(=C/c2nc3ccccc3c(=O)n2-c2ccccc2)c2ccccc21	Mdm2 MdmX PPI 78 | Mdm2 MdmX conf 54 | FLuc counter 37
Cc1ccc2c(c1)CCCN2C(=O)CCc1nc2ccccc2c(=O)[nH]1	Mdm2 MdmX PPI 53 | Mdm2 MdmX conf 60 | FLuc counter 49
O=[N+]([O-])c1ccc(N=Nc2c(O)[nH]c3ccc(F)cc23)cc1	Mdm2 MdmX PPI 54 | Mdm2 MdmX conf inactive
COc1ccc(-c2nnc(NC(=O)c3ccc(S(=O)(=O)N4CCCc5ccccc54)cc3)o2)cc1	Mdm2 MdmX PPI 62 | Mdm2 MdmX conf 59 | FLuc counter 46
Cc1nn(-c2ccccc2)c(Cl)c1C(=O)N1CCN(c2ncnc3c2cnn3-c2ccccc2)CC1	Mdm2 MdmX PPI 97.0 | Mdm2 MdmX conf 88.5 | FLuc counter 58.5
Cc1cc(SCC(=O)N/N=C/c2ccc(O)cc2O)nc2ccccc12	Mdm2 MdmX PPI 74.4 | Mdm2 MdmX conf 73.2 | FLuc counter inactive
O=C(Oc1c(Cl)cc(Cl)c2cccnc12)c1cccs1	Mdm2 MdmX PPI 76.0, Beta cell apopt 75.0 | Mdm2 MdmX conf 57.2 | FLuc counter inactive
Cc1ccc(NC(=O)CSc2nc3[nH]ncc3c(=O)[nH]2)cc1	none
O=C(Cc1ccc(Cl)cc1)Nc1ccc2oc(-c3ccncc3)nc2c1	Mdm2 MdmX PPI 55 | Mdm2 MdmX conf inactive
CCN(CC)CCNC(=O)c1ccc(NC(=O)C2CCN(c3ncnc4sc(C)c(C)c34)CC2)cc1	Mdm2 MdmX PPI 91 | Mdm2 MdmX conf 61 | FLuc counter inactive
Cc1cc(C)cc(OCC(=O)NNC(=O)c2ccccn2)c1	Mdm2 MdmX PPI 50 | Mdm2 MdmX conf inactive
Cc1nc(CSc2nc3[nH]ncc3c(=O)n2-c2ccccc2)cs1	none
COC(=O)C1=C(C)NC2=C(C(=O)CC(c3cccs3)C2)C1c1ccsc1 (centres undefined)	none (no result: Mdm2 MdmX PPI, Jurkat NFkB inh, 697 NFkB inh, NTR1 agonist)
CCN(C(=O)c1cc2c(=O)[nH]c3ccc(C)cc3c2s1)c1ccc(F)cc1	none
CC(NC(=O)CSc1ncn[nH]1)c1ccc(Cl)cc1Cl (centres undefined)	none (no result: Beta cell apopt, Bfl-1 A1 inh)
COc1ccc(CC2(CO)COc3ccccc3C2=O)cc1 (centres undefined)	Mdm2 MdmX PPI 51 | Mdm2 MdmX conf inactive | FLuc counter 85
COc1ccccc1-c1cc(C(F)(F)F)nc(S(=O)(=O)CCCC(=O)NC(C)C)n1	Mdm2 MdmX PPI 100.5, Bfl-1 A1 inh 8.5 | Mdm2 MdmX conf 96.5 | FLuc counter inactive
CC1CCc2c(sc(NC(=O)c3ccc(N4C(=O)CCC4=O)cc3)c2C(N)=O)C1 (centres undefined)	none
O=C(c1cc(-c2ccc(Cl)cc2)on1)N1CCOCC1	none
C=CCc1cc(/C=C2/NC(=O)NC2=O)cc(OCC)c1O	none
Cc1nn(C(C)C(=O)NCCc2ccco2)c(=O)c2nn(-c3ccccc3)c(C)c12 (centres undefined)	none
CC1CCCC(NC(=O)CCC(=O)N2CCOc3ccccc32)C1C (centres undefined)	none
Cc1ccc(C)c(OCc2nnc(NC(=O)c3ccc4c(c3)OCO4)s2)c1	Mdm2 MdmX PPI 68.5 | Mdm2 MdmX conf inactive
COc1ccc(OC)c(CCNC(=O)CCc2nnc3ccc(N4CCCC4)nn23)c1	none
COc1ccc(-c2cn[nH]c2-c2ccc(O)cc2O)cc1	Mdm2 MdmX PPI 71 | Mdm2 MdmX conf 70 | FLuc counter inactive
Fc1ccc(CSc2nnc(-c3ccccn3)o2)cc1	none (no result: Beta cell apopt)
CC1=C[C@H](C)[C@H](c2c(F)cccc2Cl)CC1=O	none
COc1ccc(C(=O)/C=C/c2ccc(OC)c(Cn3nnc4ccccc43)c2)cc1	Mdm2 MdmX PPI 62 | Mdm2 MdmX conf 43 | FLuc counter 68
c1ccc(Nc2nc(NCc3ccco3)c3ccccc3n2)cc1	Mdm2 MdmX PPI 77.7, Beta cell apopt 81.1 | Mdm2 MdmX conf inactive
O=[N+]([O-])c1ccc(-c2c(O)c3ccccc3c3nc4ccccc4nc23)cc1	Mdm2 MdmX PPI 65 | Mdm2 MdmX conf inactive
CCC1(c2ccc(F)cc2)NC(=O)N(CC(=O)N2c3ccccc3CC2C)C1=O (centres undefined)	none
Fc1c(F)c(F)c(SCn2cc(Br)cn2)c(F)c1F	none
CCOC(=O)C1=C(C)n2c(s/c(=C/c3cccc([N+](=O)[O-])c3)c2=O)=NC1c1ccc(O)c(OC)c1 (centres undefined)	Mdm2 MdmX PPI 82 | Mdm2 MdmX conf 77 | FLuc counter inactive
O=C(CN1C(=O)/C(=C/c2ccc(Cl)cc2)SC1=S)NC1C=CS(=O)(=O)C1 (centres undefined)	none
CCCC(=O)N/C(N)=N/c1nc(C)c2cc(C)ccc2n1	none
